This note sets out measurements from PubChem BioAssay (NCI).

Among the test systems are SK-MEL-2 melanoma; EKVX NSCLC; SN12C renal; UO-31 renal; TK-10 renal; ACHN renal; CAKI-1 renal; A498 renal; CCRF-CEM leukemia; MOLT-4 leukemia; SR leukemia; RPMI-8226 leukemia; OVCAR-8 ovarian; OVCAR-5 ovarian; OVCAR-4 ovarian; SK-OV-3 ovarian; IGROV1 ovarian; OVCAR-3 ovarian; HS 578T breast; NCI/ADR-RES ovarian.
Holding throughout (assay): NCI-60 one-dose screen, 48 h (100 = growth as untreated, 0 = no growth, -100 = all killed)
Common to all, as to conditions: 10 µM unless noted

This is part of a sample that, as a whole, favours compounds with a hit. Of some 83,000 tested, about 20% had one in any assay.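 Method: cells in 96-well plates; compound added at one concentration; 48 h incubation; percent growth measured; values under 10 scored active.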 Unmarked numbers belong to inactive results. The source made the active and inactive calls.

Turning to `COC1/C=C/OC2(C)Oc3c(C)c(O)c4c(O)c(c(/C=N/Nc5ccc([N+](=O)[O-])cc5[N+](=O)[O-])c(O)c4c3C2=O)NC(=O)C(C)=C/C=C/C(C)C(O)C(C)C(O)C(C)C(OC(C)=O)C1C` (stereo not given), the growth in the assay on SK-MEL-2 melanoma was 30.5%; with EKVX NSCLC, 45.1%; in the assay with SN12C renal it was -5.59% (active); in the assay on UO-31 renal it was 70.2%; with TK-10 renal, 25.7%; with ACHN renal, 28.1%. The growth is 74.2% with CAKI-1 renal; 96% in the assay with A498 renal; 6.19% (active) in the assay on CCRF-CEM leukemia; 0.359% (active) with MOLT-4 leukemia; 7.02% (active) in the assay with SR leukemia; 7.67% (active) with RPMI-8226 leukemia. Besides, the growth is 27.3% in the assay with OVCAR-8 ovarian; 48.3% in the assay with OVCAR-5 ovarian; 35% in the assay on OVCAR-4 ovarian; 112% in the assay with SK-OV-3 ovarian; 28.5% in the assay with IGROV1 ovarian; -42.1% (active) in the assay on OVCAR-3 ovarian. The growth with HS 578T breast was 20%; in the assay with NCI/ADR-RES ovarian, 76.7%.
On to `Cc1ccc2c(n1)C(=O)C(Br)=C(C1CCCC1)C2=O`, for which the growth was 112% in the assay with SK-MEL-2 melanoma; 98.9% in the assay with EKVX NSCLC; 95.2% in the assay on SN12C renal; 78.3% with UO-31 renal; 120% with TK-10 renal; 77.9% in the assay with ACHN renal. The growth in the assay with CAKI-1 renal was 90.8%; with A498 renal, 108%; in the assay with CCRF-CEM leukemia it was 26.2%; in the assay with MOLT-4 leukemia it was 34.6%; in the assay on SR leukemia, 31.1%; with RPMI-8226 leukemia, 55.9%. In addition, the growth is 96% with OVCAR-8 ovarian; 106% in the assay on OVCAR-5 ovarian; 112% with OVCAR-4 ovarian; 88.7% in the assay on SK-OV-3 ovarian; 96% with IGROV1 ovarian; 82.9% in the assay on OVCAR-3 ovarian. Moreover, the growth was 93.1% with HS 578T breast and 97.1% in the assay with NCI/ADR-RES ovarian.
`COC(=O)CC[C@@H]1O[C@@H](c2cccc(C(F)(F)F)c2)[C@@H](O)[C@H]1O`: the growth with SK-MEL-2 melanoma is 103%; with EKVX NSCLC, 97.7%; with SN12C renal, 106%; in the assay with UO-31 renal, 92.9%; with TK-10 renal it was 98.9%; in the assay on ACHN renal it was 103%. The growth in the assay on CAKI-1 renal is 94%; with A498 renal it was 106%; in the assay with CCRF-CEM leukemia, 109%; with MOLT-4 leukemia, 104%; with SR leukemia, 97.1%; in the assay with RPMI-8226 leukemia, 109%. Further, the growth was 110% in the assay on OVCAR-8 ovarian; 97.1% in the assay with OVCAR-5 ovarian; 105% with OVCAR-4 ovarian; 97.8% with SK-OV-3 ovarian; 112% in the assay on IGROV1 ovarian; 99.4% with OVCAR-3 ovarian. The growth in the assay with HS 578T breast is 93.8%; in the assay on NCI/ADR-RES ovarian it was 108%.
Regarding `Cn1ccnc1C(=O)/C=C/c1ccc(CC(=O)Nc2cc(C(F)(F)F)cc(C(F)(F)F)c2)cc1`, the growth was 102% with SK-MEL-2 melanoma; 89.8% in the assay with EKVX NSCLC; 67.4% in the assay with SN12C renal; 63.2% with UO-31 renal; 106% with TK-10 renal; 84.5% with ACHN renal. In addition, the growth in the assay on CAKI-1 renal was 76.4%; with A498 renal, 90%; with CCRF-CEM leukemia, 47.5%; in the assay on MOLT-4 leukemia, 14.7%; with SR leukemia, 39.4%; in the assay with RPMI-8226 leukemia, 55%. The growth in the assay with OVCAR-8 ovarian was 41%; with OVCAR-5 ovarian, 83.8%; in the assay with OVCAR-4 ovarian it was 78.8%; in the assay with SK-OV-3 ovarian, 109%; in the assay with IGROV1 ovarian it was 71.4%; in the assay on OVCAR-3 ovarian, 62.6%. Further, the growth was 66.6% with HS 578T breast and 65.3% in the assay with NCI/ADR-RES ovarian.
Take `Cc1ccc(NC(=O)c2sc3nc(C)c(Br)c(C)c3c2N)cc1`: the growth in the assay with SK-MEL-2 melanoma was 82.6%; with EKVX NSCLC, 61.9%; in the assay on SN12C renal, 70.5%; with UO-31 renal, 65.4%; with TK-10 renal, 50.7%; with ACHN renal, 34.5%. Moreover, the growth was 74.3% with CAKI-1 renal; 76.5% with A498 renal; 94.7% in the assay with CCRF-CEM leukemia; 90% in the assay with MOLT-4 leukemia; 81.6% in the assay on SR leukemia; 83.3% with RPMI-8226 leukemia. Further, the growth in the assay on OVCAR-8 ovarian was 39.7%; in the assay on OVCAR-5 ovarian it was 79.1%; in the assay with OVCAR-4 ovarian, 11.7%; with SK-OV-3 ovarian, 48.9%; with IGROV1 ovarian it was 51.8%; with OVCAR-3 ovarian, 67%. Also, the results for the growth with HS 578T breast and in the assay with NCI/ADR-RES ovarian were 31.8% and 51.8%, respectively.
For `O=C(CSc1nc2ccc([N+](=O)[O-])cc2[nH]1)Nc1ccc([N+](=O)[O-])cc1`, the growth was -5.26% (active) in the assay on SK-MEL-2 melanoma; 20.3% in the assay with EKVX NSCLC; 9.04% (active) in the assay on SN12C renal; 9.43% (active) with UO-31 renal; 31.8% in the assay with TK-10 renal; 21.4% with ACHN renal. In addition, the growth with CAKI-1 renal was 12.7%; in the assay with A498 renal, -6.66% (active); in the assay with CCRF-CEM leukemia, 16.8%; in the assay with MOLT-4 leukemia, 5.72% (active); in the assay on SR leukemia it was 10.7%; in the assay on RPMI-8226 leukemia, -17.5% (active). The growth in the assay on OVCAR-8 ovarian was 14.4%; in the assay with OVCAR-5 ovarian, 63.3%; in the assay with OVCAR-4 ovarian, 1.39% (active); in the assay with SK-OV-3 ovarian, 27%; in the assay with IGROV1 ovarian, 37.7%; in the assay with OVCAR-3 ovarian, 18.5%. In addition, the growth was 31.7% with HS 578T breast and 36.3% in the assay on NCI/ADR-RES ovarian.
For the compound `O=S(=O)(NCCNc1nccc(-c2c(-c3ccc(F)c(O)c3)nc3sccn23)n1)c1ccc(O)cc1`, the growth with SK-MEL-2 melanoma is 19.8%; in the assay with EKVX NSCLC it was 56.3%; with SN12C renal, 38.2%; in the assay with UO-31 renal it was 6.46% (active); in the assay with TK-10 renal it was 46.3%; in the assay with ACHN renal, 33.3%. Further, the growth was 27.2% in the assay with CAKI-1 renal; 43.4% in the assay on A498 renal; 22.2% with CCRF-CEM leukemia; 19.3% with MOLT-4 leukemia; 38.4% with SR leukemia; 17.9% with RPMI-8226 leukemia. In addition, the growth with OVCAR-8 ovarian was 32.8%; in the assay on OVCAR-5 ovarian, 104%; in the assay with OVCAR-4 ovarian, 34.1%; in the assay with SK-OV-3 ovarian, 53.7%; in the assay on IGROV1 ovarian it was 36.1%; in the assay with OVCAR-3 ovarian, 57.4%. In addition, the figures for the growth in the assay on HS 578T breast and in the assay on NCI/ADR-RES ovarian were 64.1% and 39.6%, respectively.
Turning to `Cc1ccc(C[P+](c2ccccc2)(c2ccccc2)c2ccccc2)cc1`, the growth with SK-MEL-2 melanoma was -4.59% (active); in the assay on EKVX NSCLC, 6.8% (active); with SN12C renal, 4.76% (active); in the assay with UO-31 renal, 88.1%; with TK-10 renal, 30.5%; in the assay on ACHN renal, 24.4%. Also, the growth in the assay with CAKI-1 renal is 44.8%; with A498 renal, 27.5%; in the assay on CCRF-CEM leukemia, 9.9% (active); with MOLT-4 leukemia, -31.4% (active); in the assay on SR leukemia, -3.87% (active); in the assay on RPMI-8226 leukemia, -17.6% (active). Moreover, the growth in the assay on OVCAR-8 ovarian was 15.6%; with OVCAR-5 ovarian, 7.45% (active); in the assay with OVCAR-4 ovarian, 1.45% (active); in the assay with SK-OV-3 ovarian, 6.84% (active); in the assay on IGROV1 ovarian, 18.7%; in the assay with OVCAR-3 ovarian, 5.95% (active). In addition, the results for the growth in the assay on HS 578T breast and in the assay with NCI/ADR-RES ovarian were 8.62% (active) and 93.5%, respectively.
